Experimental findings from PubChem BioAssay (NCI) are described below.

A short description of experiment [1]: NCI Yeast Anticancer Drug Screen. Data for the rad50 strain (AID 155).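 Also: 0% = growth of vehicle-only cultures of the same strain.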 The settings on record: S. cerevisiae rad50 strain growth inhibition, hits give high values. The essentials: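 Genetically altered yeast (DNA repair pathway); compound treatment; growth inhibition vs vehicle ctrl.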
Experiment [2] can be described thus: NCI Yeast Anticancer Drug Screen. Data for the mec2-1 strain (AID 157). The settings on record: S. cerevisiae mec2-1 strain, hits give high values. The essentials: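 Compounds were applied to mec2-1 yeast cells. Their growth was then compared with that of vehicle-treated cultures to give growth inhibition.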
Experiment [3] in a line: NCI Yeast Anticancer Drug Screen. Data for the sgs1 mgt1 strain (AID 161).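 Also: 0% = growth of cultures given vehicle only.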 The settings on record: S. cerevisiae sgs1 mgt1 strain, hits give high values. In a few lines:
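Growth of a repair-deficient yeast mutant was monitored after compound treatment and expressed as inhibition relative to vehicle-treated cultures.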

A short description of experiment [4]: NCI Yeast Anticancer Drug Screen. Data for the cln2 rad14 strain (AID 165).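 Also: 0% = growth equal to vehicle treated cultures.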 The settings on record: S. cerevisiae cln2 rad14 strain, hits give high values. The essentials: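 Strain: cln2 rad14 yeast, altered in cell cycle control and DNA damage repair. Read-out: growth inhibition vs vehicle.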
The nature of experiment [5]: NCI Yeast Anticancer Drug Screen. Data for the bub3 strain (AID 167). The settings on record: S. cerevisiae bub3 mutant strain, hits give high values. In a few lines:
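Yeast carrying a defined mutation is treated with each compound, and growth is compared with that of vehicle-exposed cells to give inhibition.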

Experiment [6] in a line: NCI Yeast Anticancer Drug Screen. Data for the mlh1 rad18 strain (AID 175). The settings on record: S. cerevisiae mlh1 rad18 strain growth inhibition, hits give high values. In a few lines:
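A repair-deficient yeast strain is exposed to test compound, and growth is scored relative to vehicle-treated controls.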

[7] abbreviates: at 5.0 µM (retest, dose inferred, filed as 0.5).
Where [8] appears, read: at 50.0 µM (retest, dose inferred, filed as 5.0).

Structures are written as SMILES. Compounds without any hit were thinned out: in the full panel of roughly 79,000, 15% have a hit. A number with no mark means an inactive call. Calls of active or inactive are those of the source. Rule as the data show it: active = growth inhibition above about 70%; inactive = the rest.

Regarding `S=C(Nc1cc(Cl)c(Cl)cc1Cl)SCc1ccccc1`, the growth inhibition in experiment [1] (setting [7]) is 14%; in experiment [1] (setting [8]), 97% (active); in experiment [1] (at 50.0 µM), 98.7% (active); in experiment [2] (setting [7]) it was 8%; in experiment [2] (setting [8]), 99% (active); in experiment [2] (at 50.0 µM), 99.3% (active). Further, the growth inhibition in experiment [3] (setting [7]) is 30%; in experiment [3] (setting [8]), 99% (active); in experiment [3] (at 50.0 µM), 99.2% (active); in experiment [4] (setting [7]) it was 12%; in experiment [4] (setting [8]) it was 98% (active); in experiment [4] (at 50.0 µM), 97.8% (active). Also, the growth inhibition in experiment [5] (setting [7]) is 39%; in experiment [5] (setting [8]), 99% (active); in experiment [5] (at 50.0 µM) it was 99.2% (active); in experiment [6] (setting [7]), 55%; in experiment [6] (setting [8]), 99% (active); in experiment [6] (at 50.0 µM) it was 99% (active).

As to `CC1=C[P+](c2ccccc2)(c2ccccc2)C=C(c2ccccc2)O1`, the growth inhibition in experiment [1] (setting [7]) is 51%; in experiment [1] (setting [8]) it was 94% (active); in experiment [1] (at 50.0 µM), 84.5% (active); in experiment [2] (setting [7]) it was 24%; in experiment [2] (setting [8]), 98% (active); in experiment [2] (at 50.0 µM), 88.1% (active). Moreover, the growth inhibition in experiment [3] (setting [7]) is 25%; in experiment [3] (setting [8]), 94% (active); in experiment [3] (at 50.0 µM), 87.4% (active); in experiment [4] (setting [7]) it was 42%; in experiment [4] (setting [8]), 89% (active); in experiment [4] (at 50.0 µM), 84.8% (active). Besides, the growth inhibition in experiment [5] (setting [7]) is 64%; in experiment [5] (setting [8]), 97% (active); in experiment [5] (at 50.0 µM), 90.4% (active); in experiment [6] (setting [7]) it was 34%; in experiment [6] (setting [8]), 93% (active); in experiment [6] (at 50.0 µM) it was 89% (active).

`Nc1ccc2c(c1)Cc1c(Cl)cccc1-2`: the growth inhibition in experiment [1] (setting [7]) was 1%; in experiment [1] (setting [8]) it was 95% (active); in experiment [1] (at 50.0 µM) it was 96% (active); in experiment [2] (setting [7]) it was 3%; in experiment [2] (setting [8]) it was 96% (active); in experiment [2] (at 50.0 µM), 54.4%. Moreover, the growth inhibition was 3% in experiment [3] (setting [7]); 90% (active) in experiment [3] (setting [8]); 89.4% (active) in experiment [3] (at 50.0 µM); -12% in experiment [4] (setting [7]); 92% (active) in experiment [4] (setting [8]); 80.2% (active) in experiment [4] (at 50.0 µM). The growth inhibition was -3% in experiment [5] (setting [7]); 94% (active) in experiment [5] (setting [8]); 94.3% (active) in experiment [5] (at 50.0 µM); -1% in experiment [6] (setting [7]); 95% (active) in experiment [6] (setting [8]); 95.2% (active) in experiment [6] (at 50.0 µM).

`COc1cc(C(Sc2ccccc2C(=O)O)Sc2ccccc2C(=O)O)ccc1O`: the growth inhibition is 9% in experiment [1] (setting [7]); 91% (active) in experiment [1] (setting [8]); 95.5% (active) in experiment [1] (at 50.0 µM); 12% in experiment [2] (setting [7]); 88% (active) in experiment [2] (setting [8]); 95.6% (active) in experiment [2] (at 50.0 µM). Besides, the growth inhibition in experiment [3] (setting [7]) is 21%; in experiment [3] (setting [8]) it was 94% (active); in experiment [3] (at 50.0 µM), 97.4% (active); in experiment [4] (setting [7]), 8%; in experiment [4] (setting [8]), 93% (active); in experiment [4] (at 50.0 µM) it was 81.6% (active). The growth inhibition was 12% in experiment [5] (setting [7]); 97% (active) in experiment [5] (setting [8]); 87.9% (active) in experiment [5] (at 50.0 µM); 14% in experiment [6] (setting [7]); 95% (active) in experiment [6] (setting [8]); 98.5% (active) in experiment [6] (at 50.0 µM).

For `C[Si](C)(CCC(=O)O)O[Si](C)(C)CCC(=O)O`, the growth inhibition was -6% in experiment [1] (setting [7]); 91% (active) in experiment [1] (setting [8]); 99.5% (active) in experiment [1] (at 50.0 µM); -4% in experiment [2] (setting [7]); 92% (active) in experiment [2] (setting [8]); 99.7% (active) in experiment [2] (at 50.0 µM). Further, the growth inhibition is -6% in experiment [3] (setting [7]); 91% (active) in experiment [3] (setting [8]); 99.5% (active) in experiment [3] (at 50.0 µM); -1% in experiment [4] (setting [7]); 59% in experiment [4] (setting [8]); 98.2% (active) in experiment [4] (at 50.0 µM). The growth inhibition in experiment [5] (setting [7]) was -9%; in experiment [5] (setting [8]), 99% (active); in experiment [5] (at 50.0 µM) it was 99.5% (active); in experiment [6] (setting [7]), -1%; in experiment [6] (setting [8]), 68%; in experiment [6] (at 50.0 µM), 99.2% (active).

As to `Clc1ccc2ccc3cccnc3c2n1`, the growth inhibition in experiment [1] (setting [7]) is 9%; in experiment [1] (setting [8]), 95% (active); in experiment [1] (at 50.0 µM) it was -38.5%; in experiment [2] (setting [7]), 7%; in experiment [2] (setting [8]), 97% (active); in experiment [2] (at 50.0 µM) it was -9.5%. In addition, the growth inhibition was 0% in experiment [3] (setting [7]); 86% (active) in experiment [3] (setting [8]); -13.2% in experiment [3] (at 50.0 µM); -4% in experiment [4] (setting [7]); 92% (active) in experiment [4] (setting [8]); 7.9% in experiment [4] (at 50.0 µM). Besides, the growth inhibition in experiment [5] (setting [7]) was -7%; in experiment [5] (setting [8]), 98% (active); in experiment [5] (at 50.0 µM), 20.4%; in experiment [6] (setting [7]), 3%; in experiment [6] (setting [8]), 94% (active); in experiment [6] (at 50.0 µM) it was -25.1%.

Consider `Cc1ncc(CO)c(C=NCCCCCCN=Cc2c(CO)cnc(C)c2[O-])c1[O-].[Cu+2]`, for which the growth inhibition in experiment [1] (setting [7]) was -2%; in experiment [1] (setting [8]) it was -1%; in experiment [1] (at 50.0 µM), 3.9%; in experiment [2] (setting [7]), -3%; in experiment [2] (setting [8]), 1%; in experiment [2] (at 50.0 µM) it was -20.4%. In addition, the growth inhibition in experiment [3] (setting [7]) was -4%; in experiment [3] (setting [8]), -5%; in experiment [3] (at 50.0 µM), -5.85%; in experiment [4] (setting [7]), -5%; in experiment [4] (setting [8]), -1%; in experiment [4] (at 50.0 µM), 81.2% (active). Also, the growth inhibition was -3% in experiment [5] (setting [7]); -1% in experiment [5] (setting [8]); 25.9% in experiment [5] (at 50.0 µM); -2% in experiment [6] (setting [7]); 0% in experiment [6] (setting [8]); 25.4% in experiment [6] (at 50.0 µM).

Turning to `COc1cc(C(=O)[O][Sn]([c]2ccccc2)([c]2ccccc2)[c]2ccccc2)cc(OC)c1OC`, the growth inhibition was 100% (active) in experiment [1] (setting [7]); 99% (active) in experiment [1] (setting [8]); 98.6% (active) in experiment [1] (at 50.0 µM); 100% (active) in experiment [2] (setting [7]); 100% (active) in experiment [2] (setting [8]); 99.2% (active) in experiment [2] (at 50.0 µM). In addition, the growth inhibition in experiment [3] (setting [7]) is 99% (active); in experiment [3] (setting [8]) it was 99% (active); in experiment [3] (at 50.0 µM), 98.5% (active); in experiment [4] (setting [7]), 99% (active); in experiment [4] (setting [8]), 99% (active); in experiment [4] (at 50.0 µM), 89.2% (active). The growth inhibition in experiment [5] (setting [7]) is 99% (active); in experiment [5] (setting [8]) it was 99% (active); in experiment [5] (at 50.0 µM), 97% (active); in experiment [6] (setting [7]), 99% (active); in experiment [6] (setting [8]) it was 99% (active); in experiment [6] (at 50.0 µM), 98.3% (active).

Regarding `CC(C)(O)[C@H](CCO)O[Si](c1ccccc1)(c1ccccc1)C(C)(C)C`, the growth inhibition in experiment [1] (setting [7]) was 26%; in experiment [1] (setting [8]) it was 97% (active); in experiment [1] (at 50.0 µM) it was 98.3% (active); in experiment [2] (setting [7]), 18%; in experiment [2] (setting [8]), 98% (active); in experiment [2] (at 50.0 µM), 92% (active). The growth inhibition was 13% in experiment [3] (setting [7]); 97% (active) in experiment [3] (setting [8]); 98.2% (active) in experiment [3] (at 50.0 µM); 17% in experiment [4] (setting [7]); 97% (active) in experiment [4] (setting [8]); 97.5% (active) in experiment [4] (at 50.0 µM). In addition, the growth inhibition in experiment [5] (setting [7]) was 4%; in experiment [5] (setting [8]) it was 98% (active); in experiment [5] (at 50.0 µM), 98.5% (active); in experiment [6] (setting [7]), 23%; in experiment [6] (setting [8]) it was 97% (active); in experiment [6] (at 50.0 µM), 98.6% (active).

On to `O=C(/C(=C/c1ccc2c(c1)OCO2)c1ccccc1)c1ccc(OCCN2CCCC2)cc1`, for which the growth inhibition in experiment [1] (setting [7]) was -2%; in experiment [1] (setting [8]) it was -4%; in experiment [1] (at 50.0 µM), 34.9%; in experiment [2] (setting [7]) it was 3%; in experiment [2] (setting [8]), -8%; in experiment [2] (at 50.0 µM), 58.5%. Besides, the growth inhibition is -3% in experiment [3] (setting [7]); -16% in experiment [3] (setting [8]); 31.1% in experiment [3] (at 50.0 µM); -2% in experiment [4] (setting [7]); -8% in experiment [4] (setting [8]); 12.8% in experiment [4] (at 50.0 µM). Moreover, the growth inhibition is -7% in experiment [5] (setting [7]); -1% in experiment [5] (setting [8]); 3.45% in experiment [5] (at 50.0 µM); 5% in experiment [6] (setting [7]); 19% in experiment [6] (setting [8]); 7.35% in experiment [6] (at 50.0 µM).
